The structures appear in SMILES notation. Where “and” joins values, the source holds several entries; their conditions need not be identical. Equal values may be shown once. Results filed as inconclusive are left out. Unmarked numbers belong to inactive results. Calls of active or inactive are those of the source. Unless noted, calls follow the shape of the dose curve; as a rule, active = well fitted activation curve with a large enough effect; inconclusive = small, poorly fitted or top-dose-only effect; inactive = flat fitted curve, though single readings scatter.
Potency is read from the fitted curve at half-maximal effect.

The first assay in a line: qHTS assay to identify small molecules that stimulate interleukin-8 (IL-8) secretion (AID 651758; active = well fitted activation curve with a large enough effect in the signal ratio; the % refers to the signal ratio; as to activation: 0% is about no effect). The note with it: HTRF ratio (665/615); series mostly up to 92.2 µM. The procedure, abridged:
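Quantitative HTS in THP-1 monocytic cells at 2000 cells per well, with 16 hrs compound incubation at 37 C. IL-8 in the medium was then quantified by HTRF immunoassay, read after 1-3 hrs at room temperature.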
A general note: Quantitative high-throughput screening tests each substance at several concentrations.
For the compound `Oc1ccccc1-c1ccccc1`, the Potency result is “inactive”.

As to `COc1cc2c(c(OC)c1OC)-c1ccc(OC)c(=O)cc1[C@@H](NC(C)=O)CC2`, the Potency is 53.1 nM (active) and 47.3 nM (active).

Regarding `Oc1cccc2cccnc12`, the Potency result was “inactive”.

As for `CCCC(C)(COC(N)=O)COC(=O)NC(C)C` (configuration not stated), the Potency result was “inactive”.

Consider `C[C@]12C/C(=C/O)C(=O)C[C@@H]1CC[C@@H]1[C@@H]2CC[C@@]2(C)[C@H]1CC[C@]2(C)O`, for which the Potency result was “inactive”.

With `NCC(O)c1ccc(O)cc1` (configuration not stated), the Potency entry is “inactive”.

A short description of a further assay: qHTS assay for environmental chemicals that activate the Aryl hydrocarbon Receptor (AhR) signaling pathway (AID 651777). Also: nearly all actives have a fitted effect of over 15% in size. As to activation: % of control where 0% means no effect. The note with it: 1A2-DRE human hepatoma cells, luciferase, 24 h; activation: active compounds read high. The procedure, abridged:
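Induction of CYP1A2 transcription through AhR is detected by luciferase in 1A2-DRE hepatoma cells. Compounds or DMSO act for 24 hr at 37 C before a 30 min One-Glo step at room temperature.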
For `Cc1cc(SCc2sc(-c3ccc(C(F)(F)F)c(F)c3)nc2C)ccc1OCC(=O)O`, the activation is 14.6%.

As for `Oc1ccc(Cl)cc1Cc1ccccc1`, the activation was 0.74% and 2.47%.

With `NC(=Nc1ccccc1)Nc1ccccc1`, the Potency was 11.2 µM (active).

On to `CC(=O)Oc1ccccc1C(=O)Nc1ncc([N+](=O)[O-])s1`, for which the Potency was 0.708 µM (active).

As for `Oc1ccccc1-c1ccccc1`, the activation was 0.277% [middle of 4 runs].

As to `Nc1ccncc1`, the activation is -2.98%.

Take `O=c1oc2ccccc2c(O)c1C(CC(O)c1ccc(-c2ccc(Br)cc2)cc1)c1ccccc1` (configuration not stated): the activation was -0.116%.

`CCOP(=S)(OCC)Oc1cc(C)nc(C(C)C)n1`: the activation was 1.79% and 0.131%.

As for `C[C@]12CCC(=O)C(O)=C1CC[C@@H]1[C@@H]2CC[C@]2(C)C(=O)CC[C@@H]12`, the activation is 0.0711%.

For the compound `Oc1cccc2cccnc12`, the activation is 0.681% and 3.98%.

For the compound `N[C@@H](Cc1ccc(N(CCCl)CCCl)cc1)C(=O)O`, the activation is 3.17% and 3.79%.

The values are drawn from PubChem BioAssay (NCATS).
